Measurements as given in PubChem BioAssay (NCI).
Compounds without any hit were thinned out: in the full panel of roughly 79,000, 15% have a hit. Unmarked numbers belong to inactive results. Activity calls are given as the source filed them. Rule as the data show it: active = growth inhibition above about 70%; inactive = the rest.

Assay: NCI Yeast Anticancer Drug Screen. Data for the mgt1 strain (AID 153)
Settings: S. cerevisiae mgt1 mutant growth inhibition, stronger effect = higher value
Method: Growth inhibition of yeast strains with defined genetic alterations is measured as a screen for potential anti-cancer activity. Selected strains with alterations in DNA damage repair or cell cycle control were exposed to compounds and growth inhibition was measured relative to vehicle treated controls. The strain used in this assay is mgt1

| Compound | growth inhibition (at 1.2 µM) | growth inhibition (at 3.7 µM) | growth inhibition (at 11.0 µM) | growth inhibition (at 33.0 µM) | growth inhibition (at 100.0 µM) |
| --- | --- | --- | --- | --- | --- |
| Cc1cc2c3ccccc3c3ccccc3c2nn1 | -4% | -6% | -5% | -4% | -6% |
| CCCCNC1CCC2(SCCS2)c2[nH]c3ccccc3c21 (stereo not given) | 2% | -2% | 7% | -5% | 7% |
| Cn1c(=O)c2c(nc(N)n2C2OC(CO)C(O)C2O)n(C)c1=O (stereo not given) | -1% | -2% | 7% | -7% | 0% |
| CCC(C)OC(=O)Nc1ccc(C)c(NC(=O)OC(C)CC)c1 (stereo not given) | -2% | -2% | -1% | 1% | 96% (active) |
| CC(C)(C)[Si](C)(C)OCC1CCC(n2cnc3c(NC(=O)c4ccccc4)ncnc32)O1 (stereo not given) | -3% | -6% | 0% | 0% | -2% |
| CSc1nc(C)c(CCOC(C)=O)c(N=P(c2ccccc2)(c2ccccc2)c2ccccc2)n1 | 10% | 2% | -2% | -15% | 90% (active) |
| CCCC/C([O-])=C1/C(=O)N(c2ccccc2)N=C1C.CCCC/C([O-])=C1/C(=O)N(c2ccccc2)N=C1C.[Cu+2] | -2% | -1% | 0% | 0% | -5% |
| CC(C)CN(CC(C)C)C(=O)c1ccc(Cl)c(Cl)c1 | 2% | 2% | 1% | 21% | 98% (active) |
